The list is not random: actives were taken first. Their share in the collection is about 4.9%.
HSF-1 act – increases HSF-1 driven luciferase reporter signal. NIH3T3-HGL HSF-1 luciferase reporter, MG132, 8 h; 100% = twice DMSO control signal. activation, % at 9 µM. actives 1.7% (n = 300,000). AID 504408;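 active = mean replicate activation of at least 50% with a set share of replicates each reaching 50%; inconclusive = only one of those two conditions met; inactive = mean below 50% and too few replicates reaching it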;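 note: 0% = median of the neutral control wells and 100% = twice that signal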
HSF1 inh – HSF1 inhibition. NIH3T3-HGL HSE-luciferase, MG132-induced, luminescence 8 h; active compounds read low. activity change, negative = inhibition, % at 7.5 µM (by protocol). actives 0.77% (n = 300,000);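 active = more than half of replicate wells show activity change below -50%, luminescence cut by over half; inconclusive = some wells, but at most half, below -50%; inactive = no replicate well below -50%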;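 note: luciferase reports HSF-1 transcriptional activity via heat shock element; 0% = median of DMSO wells and -100% = zero luminescence signal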
HSP90 refold inh – inhibitors of HSP90 luciferase refolding in rabbit reticulocyte lysate; inhibition, % at 5.6 µM; AID 1789; luciferase refolding luminescence, 3 h; actives 0.91% (n = 290,000);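 active = inhibition above the screen-wide mean plus 3 SD, computed separately per campaign, cut at about 16% in these data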;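 note: 0% = DMSO wells and 100% = 60 µM geldanamycin wells; inhibitors lower the luminescence because luciferase stays unfolded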
MPTP block – inhibitors of mitochondrial permeability transition pore. isolated mouse mitochondria, Ca2+ swelling absorbance, 30 min. inhibition, % at 10 µM. actives 1.4% (n = 360,000). AID 602449;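 active = inhibition of 50% or more, scaled per plate between neutral and stimulator controls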;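 note: 0% = DMSO wells given calcium and 100% = 1 mM EGTA wells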
Platelet DG rel – modulates dense granule release in human platelets. actives 0.22% (n = 300,000). inhibition, %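 (compounds screened at 7.5 µM in platelet-rich plasma)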. human platelet-rich plasma, SFLLRN dense granule ATP release, luminescence;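 active = mean replicate score, as percent of positive control, at or above 50; inconclusive = mean below 50 but at least one replicate at or above 50; inactive = mean and every replicate below 50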
dFosB act – mouse delta FosB homodimer activation | purified delta FosB, TAMRA-CDK5 oligo fluorescence polarization; percent of positive-control signal above neutral wells | activation, % at 25 µM | actives 0.99% (n = 340,000) | AID 493131;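 active = mean activation above about 17%, with every replicate also reaching it, limit read from the data, passing the limit was not always enough; inconclusive = only one of the two conditions met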
Target sequence (P13346 whole entry, looked up): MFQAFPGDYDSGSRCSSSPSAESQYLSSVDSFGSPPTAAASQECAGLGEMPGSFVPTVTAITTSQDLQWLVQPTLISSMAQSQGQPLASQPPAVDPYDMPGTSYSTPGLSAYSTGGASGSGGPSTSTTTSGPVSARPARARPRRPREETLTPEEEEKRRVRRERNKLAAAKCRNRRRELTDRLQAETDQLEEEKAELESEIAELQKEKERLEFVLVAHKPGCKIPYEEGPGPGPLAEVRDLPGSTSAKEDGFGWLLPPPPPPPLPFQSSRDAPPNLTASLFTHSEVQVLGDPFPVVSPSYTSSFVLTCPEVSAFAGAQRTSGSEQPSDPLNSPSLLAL
An asterisk follows results filed as active.

Screening COc1ccc(C(=O)/C=C/c2ccc(OC)c(CN3CCOCC3)c2)cc1 returned HSF-1 act 34, HSF1 inh 34, HSP90 refold inh 10, MPTP block 1, Platelet DG rel 4 and dFosB act -18.
`COc1cccc(N/C(SCc2ccccc2F)=C(/C#N)C(=O)NCc2cccs2)c1` gave HSF-1 act 63*, HSF1 inh 28, HSP90 refold inh 6, MPTP block 3, Platelet DG rel 19 and dFosB act -4.
For CC1CN(c2ccc([N+](=O)[O-])c(NCCOc3ccc(Cl)cc3)c2)CC(C)N1 (stereo not drawn) the results were HSF-1 act 18, HSF1 inh 15, HSP90 refold inh 2, MPTP block 5, Platelet DG rel 0 and dFosB act 37*.
Screening CCCCNC(=S)NNc1c(Cl)cc(Cl)cc1Cl returned HSF-1 act -78, HSF1 inh -72*, HSP90 refold inh 4, MPTP block -2, Platelet DG rel 8 and dFosB act 1.
`O=C(O)c1ccc(-n2c(=O)c3ccccc3c3ccccc3c2=O)cc1` gave HSF-1 act 13, HSF1 inh 4, HSP90 refold inh 4, MPTP block -1, Platelet DG rel -1 and dFosB act 0.
`COc1ccc2cc3cc(C(=O)NCCN4CCc5ccccc5C4)sc3nc2c1` gave HSF-1 act 74*, HSF1 inh 48, HSP90 refold inh -6, MPTP block 0, Platelet DG rel -18 and dFosB act -18.
COc1ccc2c(CC(=O)N3CCc4ccccc43)coc2c1 was read as HSF-1 act 104*, HSF1 inh 76, HSP90 refold inh 1, MPTP block -1, Platelet DG rel 14 and dFosB act -7.
For O=C(COc1ccc(F)cc1)Nc1nnc(S(=O)(=O)N2CCCC2)s1 the results were HSF-1 act 9, HSF1 inh 1, HSP90 refold inh 1, MPTP block 0, Platelet DG rel 9 and dFosB act 2.
COc1ccccc1Oc1cc(C#N)c(C#N)cc1-n1nnc2ccccc21 was read as HSF-1 act 79*, HSF1 inh 46, HSP90 refold inh -2, MPTP block -2, Platelet DG rel 4 and dFosB act -7.
`CC1(C(=O)NS(=O)(=O)c2cccc(OC(F)F)c2)CCN1C(=O)c1ccco1` (stereo not drawn) gave MPTP block -1.
`O=C(Nc1ccccc1F)c1ccc(-c2cccc([N+](=O)[O-])c2)o1` gave HSF-1 act 51*, HSF1 inh 25, HSP90 refold inh 2, MPTP block 1, Platelet DG rel -8 and dFosB act -2.
Cc1ccc(/C=C2\SC(=S)N(CCCC(=O)NNC(=O)c3ccccc3O)C2=O)cc1 was read as HSF-1 act -56, HSF1 inh -52*, HSP90 refold inh 6, MPTP block 21, Platelet DG rel 0 and dFosB act 9.
C[C@H]1CN([C@@H](C)CO)C(=O)c2cc(Br)cnc2O[C@@H]1CN(C)S(C)(=O)=O was read as MPTP block 0.
Fc1cccc(NCCc2c[nH]c3ccccc23)n1 was read as HSF-1 act 14, HSF1 inh 22, HSP90 refold inh -3, MPTP block 0, Platelet DG rel -1 and dFosB act -6.
For CCCSc1nsc(NC(=O)C(c2ccccc2)c2ccccc2)n1 the results were HSF-1 act 9, HSF1 inh 1, HSP90 refold inh 12, MPTP block 12, Platelet DG rel 0 and dFosB act 3.
O=C(CSc1nnc(Cn2cnc3ccccc32)o1)Nc1cccc2ccccc12 was read as HSF-1 act 51*, HSF1 inh 12, HSP90 refold inh -2, MPTP block -2, Platelet DG rel -8 and dFosB act -11.
`C=CCc1c(C)nc(-c2ccccc2)nc1N/N=C/c1ccccc1` gave HSF-1 act -32, HSF1 inh -20, HSP90 refold inh 1, MPTP block 3, Platelet DG rel -2 and dFosB act -6.
Screening CCOC(=O)c1ccccc1-n1c(C)cc(C2N=C(N)Nc3nc4ccccc4n32)c1C (stereo not drawn) returned HSF-1 act -1, HSF1 inh -6, HSP90 refold inh 5, MPTP block 1, Platelet DG rel 4 and dFosB act 45*.
Screening O=C(O)CCCNC(=O)CCCNC(=O)C(c1ccccc1)c1ccccc1 returned HSF-1 act -73, HSF1 inh -64*, HSP90 refold inh 10, MPTP block 0, Platelet DG rel 4 and dFosB act 5.
`O=C(COc1ccccc1C(=O)O)Nc1ccc(SC(F)F)cc1` gave HSF-1 act -88, HSF1 inh -86*, HSP90 refold inh 4, MPTP block -3, Platelet DG rel -1 and dFosB act 0.
`Cc1ccnc(SCc2cn3c(C)cc(C)nc3n2)n1` gave HSF-1 act 7, HSF1 inh 2, HSP90 refold inh -1, MPTP block 0, Platelet DG rel -15 and dFosB act -2.
CCN(CC)S(=O)(=O)c1ccc(NC(=O)c2ccc(N3CCCC3=O)cc2)cc1 was read as MPTP block 1 and dFosB act 2.
CC(=O)c1ccc(NC(=O)C(C)n2nc(-c3ccccc3)c3cc(Cl)ccc32)cc1 (stereo not drawn) was read as HSF-1 act -73, HSF1 inh -67*, HSP90 refold inh 2, MPTP block 3, Platelet DG rel 5 and dFosB act -8.
O=C(CCl)N=c1sccn1Cc1ccccc1Cl was read as HSP90 refold inh 1, MPTP block 1, Platelet DG rel -3 and dFosB act 1.
Screening CN(CC(=O)NCC(=O)Nc1ccc(F)cc1)C1CCS(=O)(=O)C1 (stereo not drawn) returned MPTP block -3 and dFosB act 3.
For COc1ccccc1OCc1nnc(SCCN2CCOCC2)o1 the results were HSF-1 act 58*, HSF1 inh 21, HSP90 refold inh 1, MPTP block -1, Platelet DG rel -12 and dFosB act -2.
Screening CCC(C(=O)NC(C)(C)C)N(Cc1ccccc1Cl)C(=O)c1snc(C(N)=O)c1N (stereo not drawn) returned HSF-1 act 16, HSF1 inh 11, HSP90 refold inh 1, MPTP block -2, Platelet DG rel -5 and dFosB act -9.
